Compound activity: PubChem, National Center for Advancing Translational Sciences (NCATS)
HT1080NT lethal = kills 2HG-producing HT-1080-NT fibrosarcoma cells; AID 686970; hit rate 1.6% among 360,000; Potency, µM (highest dose often 46.1 µM), inactives show at the top dose activity, negative = less viability, most hits filed as cytotoxic; HT-1080-NT fibrosarcoma viability, CellTiter-Glo ATP luminescence, 48 h;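 note: NT is the 2HG producing partner of a matched IDH1 knockdown line; 0% = DMSO-treated cells and -100% = media-only wells without cells; nearly all actives have a fitted effect of over 55% in size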
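750 cells/well, RPMI + 5% FBS; 2 h settle, compound pin-transfer, 48 h at 37 degrees C. CellTiter-Glo 10 min RT, luminescence. Normalized to DMSO and media-only wells.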
KB-3-1 cytotox = kills parental KB-3-1 adenocarcinoma cells; KB-3-1 viability, CellTiter-Glo ATP luminescence, 72 h; Potency, µM (titrated, usually from 46.1 µM), hits mostly cytotoxic; hit rate 1.4% among 400,000; AID 1347075; note: % is set by controls: 0 for no effect and ±100 for the full control effect; nearly all actives have a fitted effect of over 60% in size
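Screening of KB-3-1 cells (DMEM, 10% FBS, phenol-red free) ran from lowest to highest compound concentration; after 72 h at 37 °C viability was read luminescently and curves fitted.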
HepG2 tox = kills HepG2 cells in TGF-b inhibitor counter-screen | hit rate 0.76% among 410,000 | Potency, µM (series often up to 46.1 µM), for the others: at the top dose activity change, negative = cytotoxicity, hits mostly cytotoxic | HepG2 CAGA-GFP viability, ATP luminescence, 18 h
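CellTiter-Glo luminescence gave cytotoxicity after 18 hours at 37 degrees C. The cells were HepG2 CAGA-GFP in 1% FBS DMEM, stimulated with 500 pg/mL TGF-beta after compound addition. %Activity was normalised to no-cell wells (complete cell-killing) and DMSO (no toxicity), and curves were fitted and classified.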
KB-V1 cytotox = KB-V1 MDR subline cytotoxicity. KB-V1 MDR cells viability, CellTiter-Glo, 72 h. Potency, µM (titrated, usually from 46.1 µM), usual class: cytotoxic. hit rate 3.4% among 400,000. AID 1347076; note: % is set by controls: 0 for no effect and ±100 for the full control effect; nearly all actives have a fitted effect of over 60% in size
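Luminescent ATP read-out (CellTiter-Glo, 10 min) measures survival of drug-selected KB-V1 MDR cells after 72 h, 37 degrees C compound exposure. Medium: phenol-red-free DMEM, 10% FBS. Values from fitted concentration-response curves.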
TGFb inhibitor = TGF-b pathway inhibition; HepG2 CAGA-GFP TGF-b/SMAD3 reporter, GFP fluorescence, 18 h; TGF-beta stimulated, 500 pg/mL final; Potency, µM (titrated, usually from 46.1 µM), for the others: top-dose activity, negative = inhibition, hits mostly inhibitors; hit rate 1.2% among 410,000; note: % is set by controls: 0 for no effect and ±100 for the full control effect; nearly all actives have a fitted effect of over 65% in size
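HEPG2 CAGA-GFP reporter cells (1000/well, DMEM with 1% FBS) received compounds, then recombinant TGF-beta at 500 pg/mL final for 18 hours at 37 degrees C. Per-cell GFP summed per well was normalised to unstimulated and stimulated DMSO controls before curve fitting.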
HT1080 IDH1KD tx = HT-1080 IDH1 knockdown cell toxicity (counter line). Potency, µM (titrated, usually from 46.1 µM), for inactives: at the top dose activity, negative = toxicity, hits mostly cytotoxic. AID 686971. hit rate 2% among 360,000. HT-1080 IDH1 knockdown viability, ATP luminescence, 48 h;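 note: 0% = DMSO wells and -100% = cell-free medium wells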
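HT-1080-IDH1KD cells (IDH1 knocked down), 750/well in RPMI with 5% FBS, treated with compound 48 h at 37 degrees C. Viability by CellTiter-Glo luminescence, normalised to DMSO and no-cell wells; concentration-response curves classed.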
The depositor's hits bear a star; i = inactive; ? = inconclusive; nt = no result given; ! = a repeat was not active. Most compounds without a hit are left out; they make up all but 6.6% or so of the library. Calls come from the whole dose curve; as a rule, active = well fitted curve in the direction sought with a large enough effect; inconclusive = small, poorly fitted or top-dose-only effect, or another doubt; inactive = no such curve, though single readings can be large; an effect the other way counts as inactive or inconclusive. Potency is the fitted concentration of half-maximal effect.

SMILES	HT1080NT lethal	KB-3-1 cytotox	HepG2 tox	KB-V1 cytotox	TGFb inhibitor	HT1080 IDH1KD tx
CCc1ccc(C(=O)c2cn(CC(=O)Nc3cc(F)ccc3F)c3nc(C)ccc3c2=O)cc1	nt	i	-21.8%	i	-3.1%	nt
CCOCCc1nnc(NC(=O)C(=O)c2cc(C)n(-c3cccc(C)c3)c2C)s1	nt	i	6.8%	i	10.1%	nt
NC(=O)c1nn(Cc2ccccc2)c(=O)c2ccccc12	-5.1%	i	-5.5%	?	-5.5%	-10.5%
CCOC(=O)c1[nH]c2ccc(OC)cc2c1NC(=S)N1CCN(c2ccccc2OC)CC1	?	8.2µM*	-12.3%	?	?	13µM*
COc1ccc(NC(=O)c2ccc(-c3nc(CSc4ccc(C)cc4)c(C)o3)cc2)cc1Cl	nt	i	-33.8%	?	?	nt
COc1cc(OC)cc(C(=O)N(Cc2ccco2)Cc2cccs2)c1	nt	i	0.2%	i	-21.3%	nt
COc1ccc(NC(=O)C2Cc3c(-c4ccccc4Oc4ccccc4)ccnc3O2)cc1OC (centres undefined)	?	i	-14.6%	?	?	?
COCCCNc1nc2ccccc2nc1NS(=O)(=O)c1ccc(Cl)cc1	1.4%	i	-14.4%	i	-3.5%	0.0%
COCC(=O)OC1CCn2c1nc1c2C(=O)C(C)=C(NC(C)=O)C1=O (centres undefined)	7.31µM*	?	-87.4%	i	?	4.61µM*
CC1(C)CC(=O)C2=C(C1)NC(Nc1nc3ccccc3o1)=NC2c1ccccc1 (centres undefined)	nt	i	5.6%	i	7.6%	nt
C[C@@H]1CN([C@@H](C)CO)S(=O)(=O)c2ccc(Br)cc2O[C@@H]1CN(C)C(=O)c1ccccn1	4.8%	i	-6.3%	i	0.7%	5.5%
COCCNC(=O)c1cc2sc3ccccc3c2s1	-3.2%	i	-10.6%	i	11.7%	-3.8%
CCOC(=O)N1CCN(C(=O)CSCC(=O)Nc2nc(-c3ccc(OC)cc3)cs2)CC1	-19.2%	?	-26.6%	20.6µM*	4.5%	-21.2%
CCOC(=O)c1sc(NC(=O)CN(CC(C)C)CC(C)C)c(C(=O)OCC)c1C	1.2%	?	-2.8%	20.6µM*	20.4%	5.4%
Cc1cc(-n2c(SCc3ccccc3F)nc3n[nH]c(C)c3c2=N)ccc1Cl	?	i	-28.4%	?	-21.4%	20.6µM*
Cc1ccc(Cl)c(OCCCCN(C)Cc2ccccc2)c1	?	i	-63.2%	20.6µM*	-0.9%	?
O=C(Nc1nc(-c2ccc(Cl)cc2Cl)cs1)c1ccc(OCC2CCCO2)cc1 (centres undefined)	?	i	1.1%	9.2µM*	-16.8%	?
Fc1ccc(Nc2ncnc3c2nc2n3CCCCC2)c(F)c1	nt	i	-12.2%	?	0.0%	nt
CCC(=O)OCCNc1cc(Sc2nc3ccccc3[nH]2)c2nonc2c1[N+](=O)[O-]	?	23.1µM*	-69.8%	i	-27.2%	?
CC(C)Oc1ccc(-c2nc(NCC3CCCO3)c3ccccc3n2)cc1 (centres undefined)	-13.2%	i	-62.3%	i	?	?
CCOC(=O)C1=C(C)N(Cc2ccccc2)C(=O)NC1c1ccccc1OS(=O)(=O)c1ccccc1[N+](=O)[O-] (centres undefined)	0.6%	?	1.0%	7.31µM*	?	-0.3%
O=c1[nH]c2ccccc2c(O)c1-[n+]1ccccc1	-0.9%	i	-2.2%	?	-9.5%	-2.1%
Cc1cc(C)n(-c2cccc(Cl)c2)c(=O)c1C#N	4.8%	i	4.6%	i	-19.4%	5.4%
COc1ccc(C(C)=O)cc1CC1(C)C(=O)Nc2ccc(-c3cccc(C(F)(F)F)c3)cc21 (centres undefined)	?	?	-106.0%	?	15.8µM*	?
CS(=O)(=O)N(CC(O)Cn1c2ccccc2c2ccccc21)c1ccccc1 (centres undefined)	?	?	-0.7%	i	?	?
SMILES	HT1080NT lethal	KB-3-1 cytotox	HepG2 tox	KB-V1 cytotox	TGFb inhibitor	HT1080 IDH1KD tx
CCOC(=O)C1=C(Cc2ccc(F)cc2)C(=O)c2ccccc2C1=O	17.8µM*	i	-58.4%	i	27.3%	10µM*
Cc1ccc(NS(=O)(=O)c2cccc(C(=O)N3CCCCCCC3)c2)cc1	-4.0%	i	-9.0%	?	61.9%	-9.0%
CC(C)(C)C(=O)Nc1ccc(C(=O)CSc2nnc(C3CC3)n2C2CC2)cc1	10.2%	i	8.0%	i	7.0%	6.1%
CC1=C(/C=C/C(C)=C/C=C/C(C)=C/C(=O)Nc2ccc(O)cc2)C(C)(C)CCC1	14.6µM*	?	-104.5%	?	?	16.4µM*
O=C(Nc1ccc2c(c1)OCO2)c1cc(-c2ccncc2)nc2ccccc12	18.4µM*	?	2.6%	?	?	18.4µM*
CCOC(=O)C1CCN(C(=O)C2CCN(c3nnc(C)c4c(C)n(-c5ccccc5)nc34)CC2)CC1	nt	nt	-20.8%	nt	-28.4%	nt
CCn1cc2c(n1)-c1c(oc(C(=O)Nc3cccc(C)c3C)c1C)CC2	nt	nt	-25.8%	nt	-0.7%	nt
CC(NC(=O)c1cccc(Nc2nc3ccccc3n3nnnc23)c1)c1ccccc1 (centres undefined)	nt	?	5.6%	?	?	nt
CCOc1ccc(N(CC)S(=O)(=O)c2cc(Br)cc3c2N(C(C)=O)C(C)C3)cc1 (centres undefined)	nt	?	-55.2%	i	10µM*	nt
COc1ccccc1CNc1nc(NCCOc2ccccc2Cl)c2sccc2n1	23.1µM*	?	-64.3%	?	?	?
CCOC(=O)N1CCN(C(=O)CSc2cc(C)nc3c(-c4ccccc4OC)c(C)nn23)CC1	10µM*	i	-77.4%	?	?	11.2µM*
Cc1cccc(-c2noc(-c3cccnc3NCc3ccco3)n2)c1	nt	i	-27.3%	i	-0.6%	nt
